Source: PubChem BioAssay
Unmarked numbers belong to inactive results.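 How the source made its calls: active means inhibition at or above 50% relative to wild type and mutant plate controls; inactive means inhibition below 50%.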

Assay: loss of swimming-algae plug formation – whole organism, Chlamydomonas reinhardtii, WT vs cilia-less mutant, absorbance, 96-well, primary screen (AID 463189);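 further: 0% = wild type cc124 cells in DMSO and 100% = ciliumless bld1 mutant cells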
Details: Chlamydomonas reinhardtii gravitaxis, OD600 absorbance, 2 days; at 10 µM; hits give high values

SMILES | inhibition [%]
Cc1ccc(=O)n(-c2ccccc2)c1 | 4.35
CC(C)(CO)Cc1cc(C(C)(C)C)c(O)c(C(C)(C)C)c1 | -2.65
Nn1nnc2ccccc21 | 1.8
CC(=O)SCC[N+](C)(C)C | -2.92
NCCCCN | -2.36
O=C(OCCN1CCCCC1)c1c[nH]c2ccccc12 | 5.42
CCCCC[C@H](CC(=O)NO)C(=O)N[C@H](C(=O)N1CCC[C@H]1CO)C(C)C | -2.25
CC(=O)NCCc1ccc(O)c(O)c1 | 5.98
Cc1cccc(C(=O)NCN2CCN(c3ccccc3C#N)CC2)c1 | 0.075
CCCn1c(=O)c2[nH]c(-c3ccc(S(=O)(=O)O)cc3)nc2n(CCC)c1=O | 1.25
Cc1nc(N=Nc2ccc(S(=O)(=O)O)cc2S(=O)(=O)O)c(COP(=O)(O)O)c(C=O)c1O | 2.65
Cc1[nH]c(=O)c(C#N)cc1-c1ccncc1 | 8.79
C[C@@H](NC(=O)/C(C#N)=C/c1ccc(O)c(O)c1)c1ccccc1 | 4.46
Cc1cccc(/C=C/c2ccccc2)n1 | 27.5
CCNC(=O)[C@H]1O[C@@H](n2cnc3c(N)nc(NCCc4ccc(CCC(=O)O)cc4)nc32)C(O)[C@H]1O (stereo partly drawn) | 3.28
CN1C2CCC1CC(OC(c1ccccc1)c1ccccc1)C2 (stereo not drawn) | 1.86
CCC(C)N(C)C(=O)c1cc2ccccc2c(-c2ccccc2Cl)n1 (stereo not drawn) | 2.31
NOCC(=O)O | -13.3
